{
  "source": "PubChem BioAssay AID504467",
  "about": "(National Center for Advancing Translational Sciences (NCATS), 2011)",
  "note": "The whole screen tested about 330,000 compounds, of which about 7,700 (2.3%) were called active. Not shown: some 26% with an inconclusive outcome. Calls come from the whole dose curve; as a rule, active = well fitted inhibition curve with a large enough effect; inconclusive = small, poorly fitted or top-dose-only effect, or effect the other way; inactive = flat fitted curve, though single readings scatter. Many of the other results were omitted from the sample, so actives are more common in it than they were. % is set by controls: 0 for no effect and ±100 for the full control effect; potency is the fitted concentration of half-maximal effect.",
  "data": [
    {"test": "qHTS screen for small molecules that inhibit ELG1-dependent DNA repair in human embryonic kidney (HEK293T) cells expressing luciferase-tagged ELG1; note: nearly all actives have a fitted effect of over 55% in size", "conditions": "HEK293T ELG1-luciferase reporter, luminescence, 16 h, DNA damage induced by 5-fluorouridine; series mostly up to 46.1 µM; activity change, negative = inhibition: at the top concentration", "in_short": "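Luminescence from the luciferase reporter, measured 30 min after ONE-Glo reagent at room temperature, was the read-out. Beforehand, 2,000 cells per well were exposed for 16 hr at 37 °C to 5-fluorouridine together with compound or vehicle.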", "values": [
      {"smiles": "CCC(C)N(C(=O)CSc1ncnc2c1cnn2-c1ccccc1)C1CCS(=O)(=O)C1", "note": "(configuration not stated)", "activity change, negative = inhibition": "-23.7% (inactive)"},
      {"smiles": "Cc1nc2ccccc2c(-c2ccccc2)c1C(=O)c1ccccc1", "activity change, negative = inhibition": "-18.7% (inactive)"},
      {"smiles": "COc1ccccc1CNS(=O)(=O)c1cc(C(=O)NCc2ccccn2)c(Cl)cc1Cl", "activity change, negative = inhibition": "-4.45% (inactive)"},
      {"smiles": "CCOCCCN(C)C1CCN(C(=O)c2oc3ccccc3c2NC(=O)Cc2cccc([N+](=O)[O-])c2)CC1", "activity change, negative = inhibition": "-0.878% (inactive)"},
      {"smiles": "COc1ccc(C)cc1NC(=O)CCC(=O)Nc1nnc(C(F)(F)F)s1", "activity change, negative = inhibition": "7.17% (inactive)"},
      {"smiles": "COc1ccc(N2CCN(C(=O)Cn3cnc4sc(C)c(S(=O)(=O)N5CCOCC5)c4c3=O)CC2)cc1", "activity change, negative = inhibition": "-2.61% (inactive)"},
      {"smiles": "O=C(CN1CCN(c2ccccc2O)CC1)NC(=O)NCc1ccccc1", "activity change, negative = inhibition": "-4.25% (inactive)"},
      {"smiles": "Cc1ccc2c(CN3CCN(S(=O)(=O)c4ccccc4C(F)(F)F)CC3)cc(=O)oc2c1", "Potency": "17.8 µM (active)"},
      {"smiles": "O=C(NCC(F)(F)F)Nc1nnc(C(F)(F)F)s1", "Potency": "18.4 µM (active)"},
      {"smiles": "Cc1ccc(C)c(OCCC(=O)Nc2cccc(S(=O)(=O)N3CCCC3)c2)c1", "activity change, negative = inhibition": "-28.4% (inactive)"},
      {"smiles": "CC(=O)NCc1ccc(-c2csc(NC(=O)CCCc3nc4ccccc4c(=O)[nH]3)n2)cc1", "activity change, negative = inhibition": "-16.2% (inactive)"},
      {"smiles": "CCCCC[C@@H]1C=C(C(=O)O)[C@H](c2ccc(C#N)cc2)N1S(=O)(=O)c1ccc(C)cc1", "activity change, negative = inhibition": "-1.41% (inactive)"},
      {"smiles": "O=C(C1CCN(C2CCN(Cc3cccc4c3OCO4)CC2)CC1)N1CCOCC1", "activity change, negative = inhibition": "-21.1% (inactive)"},
      {"smiles": "COc1ccc(C(C(=O)NCC2CCCO2)N(C(=O)Cn2nnc3ccccc32)c2ccc(NC(C)=O)cc2)cc1OC", "note": "(configuration not stated)", "activity change, negative = inhibition": "22.7% (inactive)"},
      {"smiles": "CC(=O)Nc1nc(C)c(-c2csc(Nc3ccc(S(N)(=O)=O)cc3)n2)s1", "activity change, negative = inhibition": "-12.6% (inactive)"},
      {"smiles": "COc1cc(OC)cc(C(=O)N[C@H](C(=O)NNC(=O)c2ccc(Br)cc2)C(C)C)c1", "activity change, negative = inhibition": "-27.5% (inactive)"},
      {"smiles": "CN(Cc1nc2ccccc2s1)C(=O)c1ccc(F)cc1", "activity change, negative = inhibition": "11.3% (inactive)"},
      {"smiles": "CSc1cccc(NC(=O)CN2C(=O)COc3ccc(S(=O)(=O)N4CCOCC4)cc32)c1", "activity change, negative = inhibition": "3.54% (inactive)"},
      {"smiles": "COc1ccc(NC(=O)COC(=O)c2n[nH]c3ccccc23)c(OC)c1", "activity change, negative = inhibition": "-16.4% (inactive)"},
      {"smiles": "COc1ccc(C(=O)O)cc1S(=O)(=O)NC1CCN(Cc2ccccc2)CC1", "activity change, negative = inhibition": "18.1% (inactive)"},
      {"smiles": "C#CCOc1ccccc1/C=C1/C(=O)ON=C1C", "activity change, negative = inhibition": "6.14% (inactive)"},
      {"smiles": "Cc1ccc2c(c1)c1ncn(Cc3ccc(F)cc3)c(=O)c1n2C", "activity change, negative = inhibition": "10.3% (inactive)"},
      {"smiles": "CC1=C[C@H]2Cc3cc(C)cc(C)c3S(=O)(=O)[C@@H]2C=C1", "Potency": "16.4 µM (active)"},
      {"smiles": "O=C1CCN(Cc2ccccc2)CCN1[C@H](CSc1ccccc1)c1ccccc1", "activity change, negative = inhibition": "26.6% (inactive)"},
      {"smiles": "CCOc1ccc(NS(=O)(=O)c2ccc(C(=O)NC3CCN(Cc4ccccc4)CC3)cc2)cc1", "activity change, negative = inhibition": "-23% (inactive)"},
      {"smiles": "O=C(CSc1nc2ccccc2c(=O)n1Cc1ccc(F)cc1)NCC1CCCO1", "note": "(configuration not stated)", "activity change, negative = inhibition": "4.76% (inactive)"},
      {"smiles": "COc1cccc(OCC(O)CN2CCN(CCO)CC2)c1", "note": "(configuration not stated)", "activity change, negative = inhibition": "14.2% (inactive)"},
      {"smiles": "Cc1ccc2nc(SCC(=O)N3CC(C)OC(C)C3)nc(=O)n2c1", "note": "(configuration not stated)", "activity change, negative = inhibition": "28.1% (inactive)"},
      {"smiles": "CN(CC(=O)Nc1ccc(C(N)=O)cc1)S(=O)(=O)c1ccc2c(c1)OCCO2", "activity change, negative = inhibition": "8.22% (inactive)"},
      {"smiles": "CCN(CC(=O)Nc1ccc(S(=O)(=O)N2CCCC2)cc1)CC(=O)Nc1cccc(OC)c1", "activity change, negative = inhibition": "0.139% (inactive)"},
      {"smiles": "O=C(Nc1ccccc1Cl)/C(Cl)=C(\\Cl)S(=O)c1ccccc1", "note": "(configuration not stated)", "Potency": "9.2 µM (active)"},
      {"smiles": "CC(=O)Nc1cccc(NC(=O)c2ccc3c(c2)CCN3S(C)(=O)=O)c1", "activity change, negative = inhibition": "-20.3% (inactive)"},
      {"smiles": "CC(C)(C)n1ncc2c(=O)n(Cc3c(Cl)cccc3Br)cnc21", "activity change, negative = inhibition": "-23.1% (inactive)"},
      {"smiles": "O=C(CN1C(=O)c2ccccc2S1(=O)=O)N1CCc2ccccc21", "Potency": "20.6 µM (active)"},
      {"smiles": "C/C=C/c1ccc(OCC(=O)OCC(=O)Nc2c(C)nn(-c3ccccc3)c2C)c(OC)c1", "activity change, negative = inhibition": "12.9% (inactive)"},
      {"smiles": "Cc1c(Cl)c([N+](=O)[O-])nn1Cc1ccc(C(=O)N/N=C\\c2cc(Cl)ccc2O)o1", "Potency": "5.17 µM (active)"},
      {"smiles": "O=C(Nc1nnc(COc2ccccc2)s1)Nc1ccccc1F", "activity change, negative = inhibition": "1.38% (inactive)"},
      {"smiles": "COc1ccccc1CNC(=O)C1CCCN(S(=O)(=O)c2cccc3cccnc23)C1", "note": "(configuration not stated)", "activity change, negative = inhibition": "-0.624% (inactive)"},
      {"smiles": "O=S(=O)(Nc1cccc(-n2cnnn2)c1)c1cnc(Cl)c(Cl)c1", "activity change, negative = inhibition": "1.57% (inactive)"},
      {"smiles": "COc1cc(NC(=O)COC(=O)c2cc(S(=O)(=O)N3CCOCC3)ccc2F)cc(OC)c1", "activity change, negative = inhibition": "-6.98% (inactive)"},
      {"smiles": "CN1/C(=C\\C(=O)c2oc3ccccc3c2N)C(C)(C)c2ccccc21", "Potency": "13 µM (active)"},
      {"smiles": "O=C(CCCN1C(=O)c2cccc3cccc(c23)C1=O)N1CCN(Cc2ccc3c(c2)OCO3)CC1", "Potency": "2.31 µM (active)"},
      {"smiles": "O=C(O)C1CCCN(S(=O)(=O)c2cccc3cccnc23)C1", "note": "(configuration not stated)", "activity change, negative = inhibition": "5.15% (inactive)"},
      {"smiles": "COC(=O)c1ccc2c(=O)n(CCN3CCOCC3)c(SCC(=O)Nc3cccc(OC)c3)nc2c1", "activity change, negative = inhibition": "-4.3% (inactive)"},
      {"smiles": "COc1ccc(OCC(=O)Nc2ccc(NC(=O)c3ccco3)c(C)c2)cc1", "activity change, negative = inhibition": "22.9% (inactive)"},
      {"smiles": "O=c1c2cc(Br)ccc2nc(-c2cccc(Cl)c2)n1O", "Potency": "18.3 µM (active)"},
      {"smiles": "CCCC(CNC(=O)COC(=O)C1=NNC(=O)CC1)c1ccc(Cl)cc1Cl", "note": "(configuration not stated)", "activity change, negative = inhibition": "-1.01% (inactive)"},
      {"smiles": "O=C(Nc1nc(-c2ccc3c(c2)OCO3)cs1)c1ccncc1", "Potency": "7.08 µM (active)"},
      {"smiles": "CN(CC(=O)Nc1cccc(F)c1)C(=O)C1=COCCO1", "activity change, negative = inhibition": "1.14% (inactive)"},
      {"smiles": "CCC1=Nc2cc(C(=O)NCCN3CCCC3)ccc2Sc2ccc(C)cc21", "activity change, negative = inhibition": "-1.4% (inactive)"},
      {"smiles": "CCOc1ccc(NC(=O)COc2ccc(S(=O)(=O)N3CCCC3)cc2)cc1", "activity change, negative = inhibition": "0.975% (inactive)"},
      {"smiles": "COc1ccc(C(CNC(=O)c2ccc(S(=O)(=O)Nc3ccccc3C)cc2)N2CCOCC2)cc1", "note": "(configuration not stated)", "activity change, negative = inhibition": "-13.2% (inactive)"},
      {"smiles": "CCNS(=O)(=O)c1ccc(CCC(=O)N2CCN(c3cc(Cl)ccc3C)CC2)cc1", "Potency": "11.6 µM (active)"},
      {"smiles": "C/C(=C\\c1ccco1)CN1CCC(N2CCC(C(=O)N3CCOCC3)CC2)CC1", "activity change, negative = inhibition": "0.385% (inactive)"},
      {"smiles": "COc1ccc(CCNC(=O)C2CCCN(S(=O)(=O)c3ccc(OC)cc3)C2)cc1", "note": "(configuration not stated)", "activity change, negative = inhibition": "-14.9% (inactive)"},
      {"smiles": "CN(C)c1ccnc2sc3c(=O)n(Cc4ccccc4)cnc3c12", "Potency": "4.61 µM (active)"},
      {"smiles": "Cc1cccc(OCC(=O)Nc2ccc(NC(=O)c3ccco3)c(C)c2)c1", "activity change, negative = inhibition": "4.01% (inactive)"},
      {"smiles": "C=C(C)COc1ccc(-c2ncncc2-c2ccc(OC)cc2)c(O)c1", "Potency": "16.4 µM (active)"},
      {"smiles": "COc1ccc(NC(=O)C(CC(C)C)NC(=O)C2CCC(C)CC2)cc1", "note": "(configuration not stated)", "activity change, negative = inhibition": "16.9% (inactive)"},
      {"smiles": "COCCNc1nc(N)c([N+](=O)[O-])c(N2CCCCCC2)n1", "activity change, negative = inhibition": "-15.1% (inactive)"},
      {"smiles": "CC1=C(C(N)=O)C(c2ccc(Br)cc2)n2ncnc2N1", "note": "(configuration not stated)", "activity change, negative = inhibition": "0% (inactive)"},
      {"smiles": "CN1CCN(Cc2nc3c(c(=O)n(C)c(=O)n3C)n2Cc2cccc3ccccc23)CC1", "activity change, negative = inhibition": "-2.34% (inactive)"}
    ]}
  ]
}
